VP16 counter = Gal4-VP16 reporter inhibition counter-screen. Drosophila S2 Gal4-VP16 UAS-luciferase, luminescence, 20 h. Potency, µM (doses to about 53.6 µM), for the others: at the top dose activity, negative = inhibition, usual class: inhibitors. 310,000 compounds, 3.5% hits. AID 2546;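 further: Gal4-VP16 expression switched on by copper sulfate through the metallothionein promoter; nearly all actives have a fitted effect of over 50% in size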
RORg inh = inhibitors of mouse ROR gamma transcriptional activity | P51450 | Drosophila S2 Gal4-RORgamma UAS-luciferase reporter, 20 h | Potency, µM (series often up to 53.6 µM), for inactives: at the top dose activity change, negative = inhibition, usual class: inhibitors | 310,000 compounds, 5.4% hits; further: nearly all actives have a fitted effect of over 60% in size
Target sequence (P51450 whole entry, looked up, the tested form may be a part): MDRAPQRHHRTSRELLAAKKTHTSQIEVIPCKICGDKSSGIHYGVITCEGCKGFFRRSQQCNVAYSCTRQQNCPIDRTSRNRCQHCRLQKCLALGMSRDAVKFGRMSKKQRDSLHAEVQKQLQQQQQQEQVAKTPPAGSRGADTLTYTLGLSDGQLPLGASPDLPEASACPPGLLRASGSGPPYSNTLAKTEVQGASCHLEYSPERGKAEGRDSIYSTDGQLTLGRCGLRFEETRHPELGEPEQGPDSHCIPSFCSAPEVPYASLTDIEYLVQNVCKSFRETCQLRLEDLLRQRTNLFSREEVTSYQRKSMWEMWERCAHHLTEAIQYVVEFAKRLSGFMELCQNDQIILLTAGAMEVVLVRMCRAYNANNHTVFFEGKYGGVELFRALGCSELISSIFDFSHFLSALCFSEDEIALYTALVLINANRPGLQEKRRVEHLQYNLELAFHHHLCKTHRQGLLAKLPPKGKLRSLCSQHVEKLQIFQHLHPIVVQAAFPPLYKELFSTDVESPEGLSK
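Drosophila S2 cells stably expressing Gal4-DBD/mouse RORγ fusion under metallothionein promoter plus UAS-luciferase; compound 1 h, then 700 uM CuSO4 induction for 20 h at ambient temperature; inhibition read as reduced luminescence.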
Luc counter = counter-screen: inhibitors of Kinase-Glo firefly luciferase. Kinase-Glo luciferase, ATP luminescence, 8 min. Potency, µM (highest dose often 38.3 µM), inactives show at the highest dose activity change, negative = inhibition, most hits filed as inhibitors. 200,000 compounds, 0.28% hits; further: nearly all actives have a fitted effect of over 60% in size
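Kinase-Glo luciferase light output from ATP and luciferin was measured with 10 uM ATP, within the enzyme's linear range. Buffer: 50 mM imidazole pH 7.2, 50 mM KCl, 7 mM MgCl2, 0.01% Tween 20, 0.05% BSA; luminescence read after 8 min at ambient temperature.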
Numbers without * were called inactive; ? = inconclusive; . = not tested or not shown; ! = a repeat was not active; [ ] = remark or other dose. Rows were chosen to be rich in hits. Some 6.4% of all compounds tested hit in one or more screens of this group. The call rests on the fitted dose curve; in most records, active means well fitted curve in the direction sought with a large enough effect; inconclusive means small, poorly fitted or top-dose-only effect, or another doubt; inactive means no such curve, though single readings can be large; an effect the other way counts as inactive or inconclusive. On the % scale 0 is the no-effect control and ±100 the full control effect; potency means the concentration at half of the fitted maximal effect.

SMILES	VP16 counter	RORg inh	Luc counter
OC[C@H]1NC[C@@H](O)[C@@H](O)[C@@H]1O	-23%	-1%	.
O=C(CO/N=C/c1ccc2c(c1)OCO2)Nc1cccc(Br)c1	-5%	-3%[10 µM]	-1%
COc1ccc(/C=N/Nc2nc(-c3cccnc3)nc3ccccc23)cc1OC	-9%	-11%	.
CCCCCCn1c(SCC(=O)Nc2cc(C)on2)nc2ccccc2c1=O	8%[0.365 µM]	4µM*	-1%
Cc1cs/c(=N\N=C2CCCCC2)n1Cc1ccco1	6%	?	2%
COc1cccc(COCCN2CCN(S(=O)(=O)c3ccccc3)CCC2=O)c1	-16%	17%	.
FC(F)(F)c1cccc(NC(=S)NC(c2ccccc2)c2ccccc2)c1	6.3µM*	7.1µM*	1%
C=CCN(CC=C)C(=S)NC(=O)c1ccc(C)c(Br)c1	0.13µM*	0.28µM*	-2%
COC(=O)Cc1ccc(NC(=S)N2CCCC(C)C2)cc1 (stereo unspecified)	11µM*	13µM*	-3%
CSCC[C@H](NC(=O)[C@H]1N2C(=O)c3ccccc3C2SC1(C)C)C(=O)NCc1ccncc1 (stereo partly specified)	-1%	-11%	.
Cc1c(C(=O)N2CCOCC2)sc(NC(=O)c2ccccc2F)c1C#N	-8%	5%	.
Cc1cc(-c2nnc(SCC(=O)NC3CC3)n2C(C)C)cs1	-5%	1%	.
CC1(C)CC(NC(=O)c2ccccc2F)CC(C)(C)N1	-7%	10%	.
Cc1cc(CNC(=O)[C@]2(C(F)(F)F)C[C@H](CCC3CCCCC3)CCCO2)nn1C	3%	-13%	.
O=C(N/N=C/c1cc(Br)c(Br)o1)c1ccc2c(c1)OCCO2	-3%	7%	.
COc1cccc(/C=N/Nc2ccc(S(=O)(=O)O)cc2)c1O	-14%	-24%	?
COc1ccccc1NC(C)C(=O)N/N=C/c1ccccc1OCc1cccc(Br)c1 (stereo unspecified)	13%	4%	2%
O=C(N/N=C/c1ccc(F)cc1)c1ccncc1	-4%	-3%	.
Cc1cc(C(=O)CN2C(=O)c3ccccc3S2(=O)=O)c(C)n1-c1ccccc1	11µM*	11µM*	-1%
Cc1ccc(C(=O)NN=C2CCCCCC2)s1	-10%	?	.
CNC(=O)[C@H]1O[C@H](n2cnc3c(NCc4cccc(I)c4)ncnc32)[C@@H](O)[C@@H]1O	13%	29%	0%
O=C(Nc1nc(-c2cc(Cl)sc2Cl)cs1)c1ccc(Br)s1	7%	-13%	-2%
CC(C)OCCCNC(=O)c1ccc2c(=O)n(Cc3ccc4c(c3)OCO4)c(=S)[nH]c2c1	2%	3%	-5%
O=C(Cn1cnc([N+](=O)[O-])n1)N/N=C/c1cc(Cl)ccc1O	?	7.1µM*	0%
COc1ccc(/C=N/NC(=O)c2ccc(N(C)S(=O)(=O)c3ccccc3)cc2)c(OC)c1	-5%	10µM*	3%
SMILES	VP16 counter	RORg inh	Luc counter
CN1CCN(C2=C(NS(=O)(=O)c3cccs3)C(=O)c3ccccc3C2=O)CC1	-4%	-30%	.
O=C(Cn1c(=O)oc2cccnc21)Nc1ccc(C(F)(F)F)cc1	0%	1%	.
C/C(=N\NC(=O)c1c[nH]c2ccccc12)c1ccco1	-7%	-3%	-27%
O=C(NCCOc1ccccc1)O[C@@H]1C(=O)c2cc(Br)ccc2O[C@H]1c1ccc2c(c1)OCO2	3%	5%	1%
OCCCNc1cc(-c2ccnc(Nc3cccc(Cl)c3)n2)ccn1	1µM*	1.8µM*	.
CC(CN(C)Cc1nc(Cc2cccc(C(F)(F)F)c2)no1)CN1CCCC1 (stereo unspecified)	-8%	18%	-2%
S=c1[nH]nc(-c2ccco2)n1/N=C/C=C/c1ccco1	10µM*	7.1µM*	1%
CC1CN(C(=O)c2c(Br)cnn2C)CC(C)O1 (stereo unspecified)	-2%	-7%	-4%
COc1ccc2cc(C(=O)NCc3ccco3)c(=Nc3ccc(C(=O)O)cc3)oc2c1	2.8µM*	1.1µM*	5%
O=C(NCc1ccccn1)/C(=N/O)c1ccccc1	-24%	10µM*	-1%
Cc1[nH]n(-c2ccccc2)c(=O)c1/C=N/NC(=O)COc1ccccc1[N+](=O)[O-]	0.63µM*	0.45µM*	-2%
C/C(=N\NC(=O)CNC(=O)c1ccccc1F)c1ccco1	5%	-15%	.
Cc1snc(SCC(=O)N/N=C(\N)COc2cccc(C(F)(F)F)c2)c1C#N	6.3µM*	5µM*	-2%
COc1ccc(C2=NN(C(=O)C(O)c3ccccc3)C(O)(C(F)(F)F)C2)cc1 (stereo unspecified)	-5%	7%	.
Cc1cc(C)c(C(=O)N2CCCC(CNS(=O)(=O)N(C)C)C2)o1 (stereo unspecified)	-7%	14%	.
CC(c1ccccc1)n1c(Cn2ncc3ccccc3c2=O)n[nH]c1=S (stereo unspecified)	-19%	-5%	-2%
COCCn1c(=O)c(-c2ccc(F)cc2)nc2cnc(OC)nc21	2%	6%	.
